Data as given in the supplement of paper PMC6555819.

What was measured:
Assay in all cases: PBM binding z-score (relative to random genomic background probes); higher = stronger binding; sequences stand for … in GC…GCGATTGACAGCGTAGAATGAAGG
[1] = tested on: PPARg:RXRa DBDmut IVT, anti-RXR (DBD mutation: RXRa K156A/R161A, NR concentration 270 nM, RXRa partner concentration 90 nM)
Procedure, shortened: (§1)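 Ligand-free nuclear receptor dimers were bound for 1 h to custom Agilent 4×180K protein-binding microarrays. Detection used antibodies against each partner (one per run). Binding z-scores rest on regression-normalized fluorescence, with random background probes as the reference.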

[2] = tested on: PPARg:RXRa IVT, anti-PPARg (NR concentration 270 nM, RXRa partner concentration 90 nM)
Procedure, shortened: as §1

[3] = tested on: PPARg DBDmut:RXRa IVT, anti-PPARg (DBD mutation: PPARg1 K132A/R137A, NR concentration 270 nM, RXRa partner concentration 90 nM)
Procedure, shortened: as §1

[4] = tested on: PPARg DBDmut IVT, anti-PPARg (DBD mutation: PPARg1 K132A/R137A, NR concentration 270 nM)
Procedure, shortened: as §1

[5] = tested on: PPARg homodimer (NR concentration 180 nM)
Procedure, shortened: as §1

[6] = tested on: PXR:RXRa (NR concentration 270 nM, RXRa partner concentration 90 nM)
Procedure, shortened: as §1

[7] = tested on: PXR homodimer (NR concentration 270 nM)
Procedure, shortened: as §1

[8] = tested on: RARa:RXR (NR concentration 270 nM, RXRa partner concentration 90 nM)
Procedure, shortened: as §1

[9] = tested on: RARa homodimer (NR concentration 270 nM)
Procedure, shortened: as §1

[10] = tested on: RARb:RXRa (NR concentration 270 nM, RXRa partner concentration 90 nM)
Procedure, shortened: as §1

[11] = tested on: RARb homodimer (NR concentration 270 nM)
Procedure, shortened: as §1

[12] = tested on: RARg:RXRa (NR concentration 270 nM, RXRa partner concentration 90 nM)
Procedure, shortened: as §1

[13] = tested on: RARg homodimer (NR concentration 270 nM)
Procedure, shortened: as §1

[14] = tested on: RXRa DBDmut IVT, anti-RXR (DBD mutation: RXRa K156A/R161A, NR concentration 90 nM)
Procedure, shortened: as §1

[15] = tested on: RXRa homodimer (NR concentration 180 nM)
Procedure, shortened: as §1

[16] = tested on: THRa:RXRa (NR concentration 90 nM, RXRa partner concentration 90 nM)
Procedure, shortened: as §1

[17] = tested on: THRa homodimer (NR concentration 90 nM)
Procedure, shortened: as §1

[18] = tested on: VDR homodimer (NR concentration 270 nM)
Procedure, shortened: as §1

| Sequence | PBM binding z-score [1] | PBM binding z-score [2] | PBM binding z-score [3] | PBM binding z-score [4] | PBM binding z-score [5] | PBM binding z-score [6] | PBM binding z-score [7] | PBM binding z-score [8] | PBM binding z-score [9] | PBM binding z-score [10] | PBM binding z-score [11] | PBM binding z-score [12] | PBM binding z-score [13] | PBM binding z-score [14] | PBM binding z-score [15] | PBM binding z-score [16] | PBM binding z-score [17] | PBM binding z-score [18] |
| --- | --- | --- | --- | --- | --- | --- | --- | --- | --- | --- | --- | --- | --- | --- | --- | --- | --- | --- |
| CGAACTAGGTCAAGGACAGTGTATCTCCGCACGC | 7.97 | 8.01 | 3.03 | 0.882 | 1.62 | 1.43 | -0.0646 | 2.03 | 0.437 | 3.95 | 3.56 | 3.8 | 4.37 | 1.87 | 2.55 | 3.45 | 2.61 | 0.841 |
| AGAACGAGGGCAATGAGTTGAGAGCACGGGTGGC | 2.9 | 2.73 | 0.608 | -0.139 | 0.0206 | 1.04 | 1.92 | 0.292 | -0.276 | 2.05 | 1.1 | 0.994 | 1.58 | 1.93 | 0.838 | 1.1 | -0.211 | 2.08 |
| ATATGTAGGTTAAGGGTCATTCTGGTTGGTTCGC | 7.57 | 7.51 | 2.31 | 1.76 | 4.67 | 4.85 | 1.04 | 5.63 | 2.03 | 3.56 | 3.64 | 4.65 | 3.2 | 2.17 | 6.03 | 3.23 | 1.75 | 4.43 |
| GCATGTAGGTAATACAAGGTGAAAGTCCGATTGT | 4.42 | 4.28 | 0.0664 | 0.517 | 0.562 | 0.369 | 0.257 | 1.52 | 0.17 | 0.218 | 0.748 | 0.359 | 0.236 | -0.332 | 0.495 | 3.96 | 0.81 | -0.301 |
| GCTCGGAGGACGAGGTCAGAGCTTTGTCCGTAGA | -0.0575 | 0.506 | -0.927 | -1.57 | 0.162 | 2.57 | 0.107 | 2.7 | -1.37 | 2.92 | 2.89 | 3.06 | 2.84 | 0.606 | 3.19 | 3.09 | 1.51 | 1.26 |
| CGTCAAAGTTCAACTAAGGAAACGTAAAGCACGC | 0.565 | 1.62 | 1.02 | 0.369 | 3.9 | 4.87 | 2.97 | 4.48 | 1.12 | 5.19 | 3.66 | 5.97 | 6.45 | 4.6 | 4.94 | 4.5 | 0.0826 | 3.88 |
| GTTCGGAGGACAAGGTCAGAGCTTTGTCCGTAGA | -0.0952 | 0.927 | -0.706 | -1.19 | 1.25 | 1.67 | -0.41 | 2.17 | -0.913 | 3.13 | 2.99 | 2.91 | 3.51 | 0.7 | 1.91 | 3.06 | 1.52 | 0.65 |
| TAGCCTAGGTCATGCGGGCAAGTATAGTGTCGGC | 1.66 | 3.02 | 0.235 | -0.248 | 1.39 | 1.45 | -0.333 | 2.21 | 0.228 | 3.83 | 3.16 | 4 | 4.38 | 0.563 | 3.03 | 2.89 | 0.9 | 0.528 |
